This is an account of results in PubChem BioAssay (Tox21).

A short description of assay [1]: qHTS assay to identify small molecule agonists of the TGF-beta/Smad signaling pathway (AID 1346859; active means well fitted activation curve with a large enough effect in the signal ratio in the repeat runs, not every such curve was filed as active; the % refers to the signal ratio; further: series mostly up to about 77 µM). Put shortly:
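Screening used HEK 293T SBE-bla cells at 4,000/well. Test agents: 5 hr, 37 C. Detection: FRET substrate, 2 hr RT, then excitation 405 nm with emissions at 460 and 530 nm.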
A general note: qHTS replaces the single test concentration by a dilution series.

The target in assay [2] is Thyrotropin-releasing hormone receptor (Homo sapiens) (UniProt P34981). As to the kind of experiment: qHTS assay to identify small molecule antagonists of the thyrotropin-releasing hormone receptor (TRHR) signaling pathway (AID 1346877; active means well fitted inhibition curve with a large enough effect in the repeat runs, not every such curve was filed as active; further: series mostly up to about 51 µM). Put shortly: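 Human TRHR in HEK293 cells; inhibition of the intracellular calcium rise triggered by 1 nM TRH was followed by fluorescence over 3 min. Compounds were run at 15 concentrations, three replicates each.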

The target is the same in assay [3]. As to the kind of experiment: qHTS assay to identify small molecule agonists of the thyrotropin-releasing hormone receptor (TRHR) signaling pathway (AID 1346891; calls by dose curve; further: series mostly up to about 58 µM). An outline of the steps:
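Readout was intracellular calcium fluorescence in TRHR-Hek293 cells. Cells were incubated 18 h, dye-loaded 2 h at 37 °C, and treated with compound in agonist mode.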

Assay [4] in a line: Human pregnane X receptor (PXR) small molecule agonists, qHTS cell viability counter screen (AID 1346977). Further: nearly all actives have a fitted effect of over 50% in size. An outline of the steps: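 In each well, the PXR reporter HepG2 line was checked for viability: CellTiter-Fluor reagent added 23hr post-dosing, fluorescence read after 1hr incubation at 37C.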
Assay [5] can be described thus: Caspase-3/7 induction in HepG2 cells by small molecules, qHTS assay (AID 1346978). Further: nearly all actives have a fitted effect of over 15% in size. An outline of the steps: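 Caspase-3/7 induction was measured by Caspase-Glo 3/7 luminescence (30 min, room temperature) after a 17 hr compound exposure of wild-type HepG2 cells seeded at 2,000 per well and pre-incubated 5 hr.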
Assay [6] can be described thus: Caspase-3/7 induction in CHO-K1 cells by small molecules, qHTS cell viability counter screen (AID 1346979). Further: nearly all actives have a fitted effect of over 35% in size. An outline of the steps: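 Following a 5hr settling period, CHO-K1 cells at 1,500 per well received DMSO-dissolved compounds. Cell viability was quantified 16hr later by CellTiter-Fluor fluorescence, measured after 1hr with reagent at 37C.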
Assay [7] can be described thus: Caspase-3/7 induction in CHO-K1 cells by small molecules, qHTS assay (AID 1346980). Further: nearly all actives have a fitted effect of over 15% in size. An outline of the steps: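 Luminescent Caspase-Glo 3/7 read (30min, room temperature) quantified apoptosis induction. Cells were wild-type CHO-K1, treated with compound for 17hr at 37 C and 5% CO2.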
Assay [8] is described as follows: Caspase-3/7 induction in HepG2 cells by small molecules, qHTS cell viability counter screen (AID 1346981). Further: series mostly up to about 92 µM; nearly all actives have a fitted effect of over 30% in size. An outline of the steps: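 The parent HepG2 line is plated at 2,000 cells per well and rested 5 hr before compound pinning from DMSO stocks. Following a 16-hr treatment at 37 C, a fluorogenic live-cell substrate (CellTiter-Fluor) reports viability after 1 hr.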

Assay [9] has as its target Nuclear receptor subfamily 1 group I member 2 (Homo sapiens) (UniProt O75469). Put plainly: Human pregnane X receptor (PXR) small molecule agonists, qHTS assay (AID 1346982). Further: nearly all actives have a fitted effect of over 35% in size. An outline of the steps: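 After plating in 5% charcoal-stripped FBS and a 5 hr rest, PXR-Luc HepG2 cells received compounds in DMSO. Following 24 hr at 37 C, ONE-Glo was added and light output read.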

Assay [10] has as its target Nuclear receptor subfamily 1 group I member 2 (Rattus norvegicus) (UniProt Q9R1A7). As to the kind of experiment: Rat pregnane X receptor (rPXR) activation by small molecules, qHTS assay (AID 1346983). Further: nearly all actives have a fitted effect of over 20% in size. Particulars: rPXR luciferase reporter cells, One-Glo luminescence, 24 h; max activation: active compounds read high. Put shortly: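 Luminescent readout (One-Glo luciferase, 30 min room temperature) followed 24 hr compound treatment at 37 C of rPXR cells plated 2,000 per well and preincubated 5hr; qHTS format with compounds delivered in DMSO.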

Assay [11] concerns the target Nuclear receptor subfamily 1 group I member 2 (Homo sapiens) (UniProt O75469). Put plainly: CYP3A4 induction through human pregnane X receptor (PXR) by small molecules, qHTS assay (AID 1346984). Further: nearly all actives have a fitted effect of over 40% in size. Put shortly: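 Human PXR activation is tracked via CYP3A4 promoter-luciferase in DPX-2 (HepG2) cells. Compounds treat cells for 24hr at 37C, and luminescence is read after One-Glo.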

The target is the same in assay [12]. As to the kind of experiment: Human pregnane X receptor (PXR) activation by small molecules, qHTS assay (AID 1346985). Further: nearly all actives have a fitted effect of over 40% in size. Put shortly:
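DPX-2 cells (HepG2 co-transfected with a PXR response element and a CYP3A4-promoter luciferase construct) were seeded at 2,000 per well, rested 5 hr at 37C, then exposed to DMSO-dissolved compounds for 24 hr. Activation was read as luciferase luminescence.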

The target in assay [13] is Cytochrome P450 2D6 (Homo sapiens) (UniProt P10635). As to the kind of experiment: Cytochrome P450 Family 2 Subfamily D Member 6 (CYP2D6) small molecule antagonists: luciferase reporter qHTS assay (AID 1671196). Further: series mostly up to about 120 µM; nearly all actives have a fitted effect of over 50% in size. An outline of the steps:
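Quantitative HTS of Tox21 chemicals against CYP2D6 using a luminescent proluciferin substrate. After NADPH addition, 1 h room-temperature reaction; luminescence recorded 20 min post detection reagent.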
On the technique in general: A reporter such as luciferase makes a cellular process visible.

The target of assay [14] is Cytochrome P450 2C19 (Homo sapiens) (UniProt P33261). Put plainly: Cytochrome P450 Family 2 Subfamily C Member 19 (CYP2C19) small molecule antagonists: luciferase reporter qHTS assay (AID 1671197). Further: nearly all actives have a fitted effect of over 65% in size. Further: potency means the concentration at half of the fitted maximal effect. On activity change, negative = inhibition: series mostly up to about 120 µM. An outline of the steps:
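Light output is proportional to CYP2C19 activity: proluciferin substrate is converted to luciferin, then detected by a luciferin detection reagent that also stops the 1 h, 37C NADPH-driven reaction. Ketoconazole serves as positive control.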

The target in assay [15] is Cytochrome P450 2C9 (Homo sapiens) (UniProt P11712). As to the kind of experiment: Cytochrome P450 Family 2 Subfamily C Member 9 (CYP2C9) small molecule antagonists: luciferase reporter qHTS assay (AID 1671198). Further: series mostly up to about 120 µM; nearly all actives have a fitted effect of over 50% in size. An outline of the steps: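 Enzyme-substrate mix preincubated with compound 10 min at room temperature; reaction started with NADPH regeneration solution, 1 h 37C. Luminescent luciferin product read after 20 min detection reagent.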

Assay [16] concerns the target Cytochrome P450 1A2 (Homo sapiens) (UniProt P05177). Put plainly: Cytochrome P450 Family 1 Subfamily A Member 2 (CYP1A2) small molecule antagonists: luciferase reporter qHTS assay (AID 1671199). Further: nearly all actives have a fitted effect of over 50% in size. Further: potency means the concentration at half of the fitted maximal effect. On activity change, negative = inhibition: series mostly up to about 120 µM. An outline of the steps: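 Quantitative high-throughput format using the P450-Glo CYP1A2 system. Reaction initiated by NADPH regeneration solution, 1 h at room temperature, then stopped with detection reagent; luminescence measured 20 min later.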

For assay [17], the target named is Voltage-gated inwardly rectifying potassium channel KCNH2 (Homo sapiens) (UniProt Q12809). Put plainly: Human Ether-a-go-go-Related Gene (hERG) channel small molecule antagonists: fluorescence cell-based qHTS assay (AID 1671200). Put shortly:
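In this thallium-flux screen, overnight-cultured U2OS cells bearing the channel are dye-loaded in darkness for an hour, rested 10 min at room temperature, and then monitored kinetically at 480/540 nm for two minutes post-stimulus.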
A general note: The hERG channel carries a current that helps repolarise heart muscle cells.

For assay [18], the target named is Cytochrome P450 3A4 (Homo sapiens) (UniProt P08684). As to the kind of experiment: Cytochrome P450 Family 3 Subfamily A Member 4 (CYP3A4) small molecule antagonists: luciferase reporter qHTS assay (AID 1671201). An outline of the steps: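 CYP3A4 activity was followed with a P450-Glo proluciferin substrate. Test compounds in DMSO were preincubated 10 min; NADPH regeneration then ran 1 h, and light output was read 20 min after detection reagent.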

A number with no mark means an inactive call. Records with an inconclusive call do not appear. Active and inactive are the calls of the source. Unless noted, the call rests on the fitted dose curve; in most records, active means well fitted curve in the direction sought with a large enough effect in the repeat runs; inconclusive means weak or mixed curves; inactive means no such curve, though single readings can be large; an effect the other way counts as inactive or inconclusive.
On the % scale 0 is the no-effect control and ±100 the full control effect.

Cytochrome P450 2C9 (Homo sapiens), sequence (P11712 whole entry, looked up): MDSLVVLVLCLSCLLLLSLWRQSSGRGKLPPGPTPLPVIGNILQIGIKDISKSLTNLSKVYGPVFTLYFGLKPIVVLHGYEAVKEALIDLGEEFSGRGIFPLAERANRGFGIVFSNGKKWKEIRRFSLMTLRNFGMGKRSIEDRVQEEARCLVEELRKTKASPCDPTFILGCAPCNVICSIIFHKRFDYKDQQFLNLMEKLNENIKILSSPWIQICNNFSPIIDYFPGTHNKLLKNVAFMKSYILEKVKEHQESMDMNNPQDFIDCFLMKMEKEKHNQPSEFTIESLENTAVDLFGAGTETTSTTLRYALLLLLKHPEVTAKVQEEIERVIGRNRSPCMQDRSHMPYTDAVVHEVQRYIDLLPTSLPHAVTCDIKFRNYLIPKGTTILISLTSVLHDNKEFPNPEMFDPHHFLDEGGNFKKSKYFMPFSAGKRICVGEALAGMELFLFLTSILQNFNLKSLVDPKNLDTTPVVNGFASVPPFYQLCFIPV
Voltage-gated inwardly rectifying potassium channel KCNH2 (Homo sapiens), sequence (Q12809 whole entry, looked up): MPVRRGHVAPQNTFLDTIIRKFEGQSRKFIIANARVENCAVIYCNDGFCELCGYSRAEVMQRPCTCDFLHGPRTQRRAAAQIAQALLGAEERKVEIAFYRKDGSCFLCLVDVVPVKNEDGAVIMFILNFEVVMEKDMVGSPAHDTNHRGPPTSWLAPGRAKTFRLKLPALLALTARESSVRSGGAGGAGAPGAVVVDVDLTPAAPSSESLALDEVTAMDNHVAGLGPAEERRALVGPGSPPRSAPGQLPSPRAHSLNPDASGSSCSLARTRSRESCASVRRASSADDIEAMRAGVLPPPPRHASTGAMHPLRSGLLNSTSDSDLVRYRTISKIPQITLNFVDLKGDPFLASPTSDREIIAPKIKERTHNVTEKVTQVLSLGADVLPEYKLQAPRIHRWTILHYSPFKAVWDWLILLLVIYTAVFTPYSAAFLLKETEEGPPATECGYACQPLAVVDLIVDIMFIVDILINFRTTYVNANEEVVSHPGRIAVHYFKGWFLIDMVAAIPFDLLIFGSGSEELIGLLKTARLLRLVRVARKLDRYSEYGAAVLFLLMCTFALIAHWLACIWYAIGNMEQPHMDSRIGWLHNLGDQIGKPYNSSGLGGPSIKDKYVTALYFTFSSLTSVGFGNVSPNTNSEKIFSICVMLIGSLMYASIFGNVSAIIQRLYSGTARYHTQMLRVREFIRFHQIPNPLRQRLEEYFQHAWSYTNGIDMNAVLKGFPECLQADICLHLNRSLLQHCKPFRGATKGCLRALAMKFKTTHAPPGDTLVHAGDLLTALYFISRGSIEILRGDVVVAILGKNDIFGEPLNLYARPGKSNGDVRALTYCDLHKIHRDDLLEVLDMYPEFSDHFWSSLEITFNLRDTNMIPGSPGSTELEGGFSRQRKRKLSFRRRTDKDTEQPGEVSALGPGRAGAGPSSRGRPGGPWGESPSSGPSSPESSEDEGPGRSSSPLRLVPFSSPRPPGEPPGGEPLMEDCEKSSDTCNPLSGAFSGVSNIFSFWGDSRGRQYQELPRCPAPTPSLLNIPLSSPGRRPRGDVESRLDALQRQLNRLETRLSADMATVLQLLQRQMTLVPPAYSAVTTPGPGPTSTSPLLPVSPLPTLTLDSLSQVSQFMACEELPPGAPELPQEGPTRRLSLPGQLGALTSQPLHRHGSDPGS
Cytochrome P450 2C19 (Homo sapiens), sequence (P33261 whole entry, looked up): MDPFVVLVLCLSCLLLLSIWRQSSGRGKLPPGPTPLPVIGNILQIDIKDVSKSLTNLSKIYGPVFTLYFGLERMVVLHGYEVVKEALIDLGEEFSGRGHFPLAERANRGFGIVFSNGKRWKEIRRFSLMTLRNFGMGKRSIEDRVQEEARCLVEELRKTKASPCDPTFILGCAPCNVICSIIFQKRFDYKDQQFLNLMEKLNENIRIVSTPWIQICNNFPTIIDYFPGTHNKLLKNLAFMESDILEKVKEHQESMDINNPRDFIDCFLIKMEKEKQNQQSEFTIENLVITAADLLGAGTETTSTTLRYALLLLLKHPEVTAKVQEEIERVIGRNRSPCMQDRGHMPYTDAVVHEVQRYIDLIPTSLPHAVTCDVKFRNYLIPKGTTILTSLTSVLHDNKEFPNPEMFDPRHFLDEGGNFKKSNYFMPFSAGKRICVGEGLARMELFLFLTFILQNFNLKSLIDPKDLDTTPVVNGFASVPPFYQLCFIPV
Thyrotropin-releasing hormone receptor (Homo sapiens), sequence (P34981 whole entry, looked up): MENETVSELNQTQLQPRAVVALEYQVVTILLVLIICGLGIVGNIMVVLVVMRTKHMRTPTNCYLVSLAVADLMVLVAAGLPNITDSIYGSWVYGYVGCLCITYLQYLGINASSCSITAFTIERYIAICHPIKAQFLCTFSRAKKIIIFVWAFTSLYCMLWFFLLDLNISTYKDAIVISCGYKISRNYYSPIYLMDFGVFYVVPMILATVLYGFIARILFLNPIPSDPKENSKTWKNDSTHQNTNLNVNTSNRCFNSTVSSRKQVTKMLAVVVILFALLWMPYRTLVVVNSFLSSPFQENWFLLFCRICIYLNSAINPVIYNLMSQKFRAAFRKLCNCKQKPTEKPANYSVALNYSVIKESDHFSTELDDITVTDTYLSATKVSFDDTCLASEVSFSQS
Cytochrome P450 1A2 (Homo sapiens), sequence (P05177 whole entry, looked up): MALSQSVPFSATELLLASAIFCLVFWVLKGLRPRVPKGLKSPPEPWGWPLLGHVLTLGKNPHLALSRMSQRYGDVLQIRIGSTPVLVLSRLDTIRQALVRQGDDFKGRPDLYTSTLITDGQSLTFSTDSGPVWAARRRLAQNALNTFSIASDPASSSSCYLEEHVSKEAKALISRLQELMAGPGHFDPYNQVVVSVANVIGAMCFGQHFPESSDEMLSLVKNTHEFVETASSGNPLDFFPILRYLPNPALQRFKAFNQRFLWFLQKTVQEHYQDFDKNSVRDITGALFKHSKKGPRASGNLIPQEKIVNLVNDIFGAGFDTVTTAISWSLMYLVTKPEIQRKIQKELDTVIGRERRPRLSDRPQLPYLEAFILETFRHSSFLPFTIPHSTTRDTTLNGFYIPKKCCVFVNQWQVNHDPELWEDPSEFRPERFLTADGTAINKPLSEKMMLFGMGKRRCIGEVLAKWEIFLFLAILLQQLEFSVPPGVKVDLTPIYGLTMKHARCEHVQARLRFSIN
Nuclear receptor subfamily 1 group I member 2 (Homo sapiens), sequence (O75469 whole entry, looked up): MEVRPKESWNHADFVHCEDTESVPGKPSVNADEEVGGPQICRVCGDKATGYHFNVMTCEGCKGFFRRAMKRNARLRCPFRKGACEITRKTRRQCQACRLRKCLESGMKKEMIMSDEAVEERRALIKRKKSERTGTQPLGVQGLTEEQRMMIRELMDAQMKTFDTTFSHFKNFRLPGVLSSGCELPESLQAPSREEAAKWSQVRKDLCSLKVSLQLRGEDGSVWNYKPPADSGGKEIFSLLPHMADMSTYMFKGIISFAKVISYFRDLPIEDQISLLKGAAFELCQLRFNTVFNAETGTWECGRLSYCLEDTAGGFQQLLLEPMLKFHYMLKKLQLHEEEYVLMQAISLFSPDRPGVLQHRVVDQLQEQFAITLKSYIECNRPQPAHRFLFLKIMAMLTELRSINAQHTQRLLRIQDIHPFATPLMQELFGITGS
Cytochrome P450 3A4 (Homo sapiens), sequence (P08684 whole entry, looked up): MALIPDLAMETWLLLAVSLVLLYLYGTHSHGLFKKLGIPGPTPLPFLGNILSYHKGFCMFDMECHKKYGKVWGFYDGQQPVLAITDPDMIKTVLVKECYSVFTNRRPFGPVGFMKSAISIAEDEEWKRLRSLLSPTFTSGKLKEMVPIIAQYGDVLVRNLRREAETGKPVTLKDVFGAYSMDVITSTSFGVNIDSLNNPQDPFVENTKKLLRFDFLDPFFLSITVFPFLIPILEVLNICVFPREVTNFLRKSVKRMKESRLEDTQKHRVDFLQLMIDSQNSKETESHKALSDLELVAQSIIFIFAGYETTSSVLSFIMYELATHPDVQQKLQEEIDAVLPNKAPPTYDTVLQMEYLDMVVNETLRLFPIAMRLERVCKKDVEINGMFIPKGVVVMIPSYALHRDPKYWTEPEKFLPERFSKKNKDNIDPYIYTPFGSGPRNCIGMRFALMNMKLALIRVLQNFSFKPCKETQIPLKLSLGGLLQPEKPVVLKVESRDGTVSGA
Cytochrome P450 2D6 (Homo sapiens), sequence (P10635 whole entry, looked up): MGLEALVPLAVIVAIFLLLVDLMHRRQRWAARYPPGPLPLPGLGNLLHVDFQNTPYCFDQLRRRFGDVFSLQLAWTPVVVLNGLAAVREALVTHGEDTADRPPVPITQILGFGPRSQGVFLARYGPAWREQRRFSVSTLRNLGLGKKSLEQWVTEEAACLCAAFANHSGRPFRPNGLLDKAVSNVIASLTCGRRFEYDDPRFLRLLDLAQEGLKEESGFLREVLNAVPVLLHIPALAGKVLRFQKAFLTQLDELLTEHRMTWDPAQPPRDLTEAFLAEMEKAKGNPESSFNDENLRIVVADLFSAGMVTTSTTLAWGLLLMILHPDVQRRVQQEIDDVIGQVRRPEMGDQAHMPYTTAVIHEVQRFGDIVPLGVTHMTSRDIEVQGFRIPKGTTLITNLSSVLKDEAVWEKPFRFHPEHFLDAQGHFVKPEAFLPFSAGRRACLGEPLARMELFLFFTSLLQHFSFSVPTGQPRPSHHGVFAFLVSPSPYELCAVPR
Nuclear receptor subfamily 1 group I member 2 (Rattus norvegicus), sequence (Q9R1A7 whole entry, looked up): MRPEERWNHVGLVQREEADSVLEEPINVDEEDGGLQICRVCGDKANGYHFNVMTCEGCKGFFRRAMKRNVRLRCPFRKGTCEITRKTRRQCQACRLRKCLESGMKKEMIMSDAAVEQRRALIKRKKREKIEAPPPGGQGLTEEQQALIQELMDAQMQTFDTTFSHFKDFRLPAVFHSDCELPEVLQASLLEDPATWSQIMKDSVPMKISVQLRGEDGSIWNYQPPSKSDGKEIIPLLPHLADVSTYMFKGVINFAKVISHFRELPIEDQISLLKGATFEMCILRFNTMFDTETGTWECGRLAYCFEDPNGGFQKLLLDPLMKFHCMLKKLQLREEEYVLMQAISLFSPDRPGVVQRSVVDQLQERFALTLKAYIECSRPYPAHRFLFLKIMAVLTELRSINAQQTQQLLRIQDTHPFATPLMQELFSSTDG

On to `Cc1ccc(S(=O)(=O)NC(=O)NN2CC3CCCC3C2)cc1` (stereo not drawn), for which the call in assay [1], in [2], in assay [4], in assay [5], in assay [7] and in assay [8] was inactive. Further, the result in assay [11] and in [12] was inactive. The Potency entry in assay [3], in assay [6], in assay [9], in assay [13], in [14] and in assay [15] was “inactive” throughout. Further, the Potency result in assay [16], in assay [17] and in assay [18] was “inactive” each time. In [10], the max activation was 1.11%.

Regarding `CC1(C)C(=O)C(C)(C)C1=O`, the call in [1], in assay [2], in [4], in assay [5], in [7] and in assay [8] was inactive. For the same compound, the Potency entry in [3], in assay [6], in [9], in assay [13], in [14] and in [15] was “inactive” each time. The Potency result in [16] is “inactive”.

As to `N=C(N)S(=O)O`, the call in assay [1], in assay [2], in assay [4], in assay [5], in assay [7] and in assay [8] was inactive. Further, the Potency entry in assay [3], in assay [6], in assay [9], in assay [13], in assay [14] and in assay [15] was “inactive” throughout. Also, the Potency entry in assay [16], in assay [17] and in assay [18] was “inactive” each time.

On to `CCN1CCN(C(=O)N[C@@H](C(=O)N[C@@H]2C(=O)N3C(C(=O)O)=C(CSc4nnnn4C)CS[C@H]23)c2ccc(O)cc2)C(=O)C1=O`, for which the compound was called inactive in assay [1], in assay [2], in [4], in assay [5], in [7] and in [8]. In addition, the compound was called inactive in assay [11] and in assay [12]. In addition, the Potency result in [3], in [6], in [9], in [14], in assay [15] and in assay [16] was “inactive” each time. The Potency entry in assay [17] and in [18] was “inactive” throughout. Further, in assay [10], the max activation was -3.62%.

With `CCCCc1ccc(Cl)cc1`, the result in assay [1], in assay [2], in assay [4], in [5] and in assay [7] was inactive. The Potency entry in assay [3], in assay [6], in [9], in assay [13], in assay [14] and in assay [15] was “inactive” in each case. The Potency entry in assay [18] is “inactive”.

On to `CC(=O)Nc1ccc(S(=O)(=O)Nc2cc(C)on2)cc1`, for which the result in assay [1], in assay [2], in assay [4], in assay [5] and in assay [7] was inactive. The Potency result in [3], in [6], in [9], in assay [14], in assay [15] and in assay [16] was “inactive” throughout. Moreover, the Potency result in [17] and in assay [18] was “inactive” in each case.

Consider `Cc1cc(O)c(Cl)cc1C`, for which the compound was classed as inactive in [1], in assay [2], in assay [4], in [5], in [7] and in assay [8]. In addition, the Potency result in assay [3], in [6], in assay [9], in [15] and in assay [18] was “inactive” each time. Besides, the Potency is 71 µM (active) in assay [14] and 25.2 µM (active) in assay [16].

For the compound `NC[C@H]1O[C@H](O[C@H]2[C@H](O)[C@@H](O[C@H]3O[C@H](CO)[C@@H](O)[C@H](N)[C@H]3O)[C@H](N)C[C@@H]2N)[C@H](N)[C@@H](O)[C@@H]1O`, the activation was 3.2% [at 15.8 µM] in assay [1], -0.0664% [at 11.8 µM] in assay [3] and -6.93% [at 19 µM] in assay [9]. Moreover, the activity, negative = inhibition in assay [2] is -3.11% [at 10.5 µM]. Moreover, the activity change, negative = cytotoxicity in [4] is 11% [at 19 µM]; in [6], 1.7% [at 19 µM]; in assay [8] it was 0.336% [at 19 µM]. The caspase activation in assay [5] is -1.91% [at 19 µM]. Moreover, the caspase-3/7 activation in [7] was -0.57% [at 19 µM]. The activity change, negative = inhibition in [14] was 39.5% [at 23.6 µM]; in assay [15] it was 16.5% [at 23.6 µM]; in assay [17], 1.37% [at 15.8 µM].
